# In ChEMBL document CHEMBL3988442, “University of Dundee, Small-Polar-MMV Screening Library” (2021):
# Biological target: T1, Methionyl-tRNA synthetase, putative (Leishmania donovani (strain BPK282A1)) (UniProt E9BF75)
# T1 sequence (whole entry): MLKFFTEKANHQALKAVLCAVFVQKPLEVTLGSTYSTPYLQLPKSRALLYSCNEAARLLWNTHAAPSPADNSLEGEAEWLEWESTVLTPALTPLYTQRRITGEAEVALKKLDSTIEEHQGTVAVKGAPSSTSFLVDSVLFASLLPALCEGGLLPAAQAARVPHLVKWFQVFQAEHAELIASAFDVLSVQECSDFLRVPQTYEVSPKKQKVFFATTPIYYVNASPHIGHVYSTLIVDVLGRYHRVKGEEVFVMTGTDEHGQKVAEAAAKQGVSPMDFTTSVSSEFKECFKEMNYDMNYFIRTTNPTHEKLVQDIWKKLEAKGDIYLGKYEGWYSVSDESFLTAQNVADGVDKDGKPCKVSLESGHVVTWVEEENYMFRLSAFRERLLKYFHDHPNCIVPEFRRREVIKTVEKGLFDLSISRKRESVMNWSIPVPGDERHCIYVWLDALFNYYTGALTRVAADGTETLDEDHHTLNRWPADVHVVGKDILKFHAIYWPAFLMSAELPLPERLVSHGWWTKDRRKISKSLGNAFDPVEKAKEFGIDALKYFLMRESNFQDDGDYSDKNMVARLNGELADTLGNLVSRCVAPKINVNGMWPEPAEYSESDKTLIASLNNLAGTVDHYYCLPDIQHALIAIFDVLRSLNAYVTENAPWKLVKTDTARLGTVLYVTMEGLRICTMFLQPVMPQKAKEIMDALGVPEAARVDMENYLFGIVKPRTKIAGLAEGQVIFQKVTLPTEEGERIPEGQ
# Assay: Leishmania donovani Methionine tRNA synthetase (LdMetRS):v7. Dose response assay
# Assay type: functional
# Set-up: conc 80 nM, time 150 minutes
smiles,measurement,setting,value
CNc1cc(-c2cccc(CN)c2)c2cc[nH]c2n1,PXC50,"BOTTOM 0.988395417, HILLSLOPE 1.522848712, MAX_EFFECT 89.26174497, TOP 100.0",4.55
same,PXC50,"BOTTOM -0.303339397, HILLSLOPE 1.457263574, MAX_EFFECT 90.27777778, TOP 100.0",4.5
same,PXC50,"BOTTOM -1.705392775, HILLSLOPE 1.008817214, MAX_EFFECT 54.59272097, TOP 100.0",4.07
O=S(=O)(NCCSc1nccn1C1CC1)c1ccccc1,PXC50,MAX_EFFECT 2.721088435,< 4
same,PXC50,MAX_EFFECT 2.898550725,< 4
same,PXC50,MAX_EFFECT 8.23117338,< 4
N[C@@H]1c2ccccc2C2(CCN(c3cnc4ccccc4n3)CC2)[C@H]1O,PXC50,"BOTTOM 0.263751901, HILLSLOPE 1.516790173, MAX_EFFECT 51.81975737, TOP 100.0",4.02
same,PXC50,"BOTTOM -0.439515819, HILLSLOPE 1.13741317, MAX_EFFECT 66.44295302, TOP 100.0",4.24
same,PXC50,"BOTTOM -1.864115217, HILLSLOPE 1.086184415, MAX_EFFECT 68.05555556, TOP 100.0",4.32
Cc1cnn(CCNCc2c(C)nn(CCO)c2C)c1,PXC50,MAX_EFFECT 2.721088435,< 4
same,PXC50,MAX_EFFECT 5.072463768,< 4
same,PXC50,MAX_EFFECT 8.23117338,< 4
Cn1ncc2c(NCC3CCOC3)nc(Nc3ccc(F)c(F)c3)nc21 (stereo not drawn),PXC50,"BOTTOM 0.0, HILLSLOPE 0.829006149, MAX_EFFECT 88.54961832, TOP 100.0",4.89
same,PXC50,"BOTTOM 5.170404417, HILLSLOPE 0.914601234, MAX_EFFECT 86.40350877, TOP 102.339634",4.72
same,PXC50,"BOTTOM -0.903989981, HILLSLOPE 0.887117975, MAX_EFFECT 86.41509434, TOP 97.82602818",4.97
Cn1ncc2c(NCC3CC3)nc(Nc3ccc(F)c(F)c3)nc21,PXC50,"BOTTOM 0.0, HILLSLOPE 1.193695984, MAX_EFFECT 69.21119593, TOP 72.54722957",5.02
same,PXC50,"BOTTOM -3.303876123, HILLSLOPE 0.978123659, MAX_EFFECT 83.23699422, TOP 90.5971187",5.12
same,PXC50,"BOTTOM -7.642255371, HILLSLOPE 0.84165704, MAX_EFFECT 66.22807018, TOP 86.93864885",4.93
Cn1cccc1C1CCCCCN1C(=O)c1ccc(NC2CC2)nc1 (stereo not drawn),PXC50,"BOTTOM 0.111908338, HILLSLOPE 1.39754326, MAX_EFFECT 51.12651646, TOP 100.0",4.03
same,PXC50,"BOTTOM 4.752718183, HILLSLOPE 1.435645002, MAX_EFFECT 69.44444444, TOP 100.0",4.25
same,PXC50,"BOTTOM 4.940186034, HILLSLOPE 1.180279811, MAX_EFFECT 63.75838926, TOP 100.0",4.18
same,PXC50,MAX_EFFECT 37.16108453,< 4
same,PXC50,MAX_EFFECT 39.73128599,< 4
COc1cnc(Nc2ccc(F)c(F)c2)nc1NCCO,PXC50,"BOTTOM 1.119092506, HILLSLOPE 0.867597172, MAX_EFFECT 78.41409692, TOP 85.56949583",5.21
same,PXC50,"BOTTOM 1.563075745, HILLSLOPE 0.960019265, MAX_EFFECT 80.27079304, TOP 89.78065845",4.95
same,PXC50,"BOTTOM 4.457946708, HILLSLOPE 0.924831459, MAX_EFFECT 80.78512397, TOP 87.63131575",5.14
Cn1ncc2c(NCC(F)F)nc(Nc3ccc(F)c(F)c3)nc21,PXC50,"BOTTOM 1.581546444, HILLSLOPE 1.045254628, MAX_EFFECT 85.66037736, TOP 91.59899261",5.09
same,PXC50,"BOTTOM 2.845790401, HILLSLOPE 0.765565912, MAX_EFFECT 91.60305344, TOP 108.0932569",4.86
same,PXC50,"BOTTOM 5.50929664, HILLSLOPE 0.80038345, MAX_EFFECT 90.35087719, TOP 108.0671509",4.81
CC(C)c1nc(N2CCC(N3CCCCCC3)CC2)c2cnn(C)c2n1,PXC50,"BOTTOM 1.611649307, HILLSLOPE 1.510978702, MAX_EFFECT 74.4966443, TOP 100.0",4.28
same,PXC50,"BOTTOM 2.404981537, HILLSLOPE 1.138566115, MAX_EFFECT 78.47222222, TOP 100.0",4.48
same,PXC50,"BOTTOM 5.527995165, HILLSLOPE 1.337567516, MAX_EFFECT 71.57712305, TOP 100.0",4.24
Cn1ncc2c(NCC3CCCO3)nc(Nc3ccc(F)c(F)c3)nc21 (stereo not drawn),PXC50,"BOTTOM 1.649824941, HILLSLOPE 0.742759749, MAX_EFFECT 82.45614035, TOP 99.7468185",4.96
same,PXC50,"BOTTOM 4.130822452, HILLSLOPE 0.904236715, MAX_EFFECT 86.03773585, TOP 94.6325805",4.99
same,PXC50,"BOTTOM 7.824180632, HILLSLOPE 1.170320257, MAX_EFFECT 82.95165394, TOP 90.00397209",4.93
Cc1cc(C)n(C2CN(CC(=O)N(C)Cc3cnn(C)c3)C2)n1,PXC50,"BOTTOM 1.685263138, HILLSLOPE 1.431243041, MAX_EFFECT 59.07590759, TOP 100.0",4.06
same,PXC50,MAX_EFFECT 33.33333333,< 4
same,PXC50,MAX_EFFECT 44.80286738,< 4
COc1ccc(-c2nc3c([nH]2)CCNC3C(=O)O)c2ccc(C)nc12 (stereo not drawn),PXC50,"BOTTOM 1.718114205, HILLSLOPE 1.017534888, MAX_EFFECT 58.69565217, TOP 100.0",4.17
same,PXC50,"BOTTOM 3.702697872, HILLSLOPE 1.816429842, MAX_EFFECT 76.89768977, TOP 100.0",4.25
same,PXC50,"BOTTOM -10.20592251, HILLSLOPE 0.737543358, MAX_EFFECT 64.87455197, TOP 100.0",4.33
CCNc1nc(Nc2ccc(F)c(F)c2)nc2c1cnn2C,PXC50,"BOTTOM 1.995747486, HILLSLOPE 0.878307732, MAX_EFFECT 82.01754386, TOP 90.74385953",5.04
same,PXC50,"BOTTOM -0.278671712, HILLSLOPE 0.874738485, MAX_EFFECT 76.33587786, TOP 84.21903162",5.21
same,PXC50,"BOTTOM -9.286701073, HILLSLOPE 0.734415983, MAX_EFFECT 80.15414258, TOP 112.1235893",4.93
CC(CO)Nc1nc(Nc2ccc(F)c(F)c2)nc2c1cnn2C (stereo not drawn),PXC50,"BOTTOM 2.552520772, HILLSLOPE 1.745088914, MAX_EFFECT 107.6446281, TOP 100.0",4.83
same,PXC50,"BOTTOM 8.006700064, HILLSLOPE 1.180035315, MAX_EFFECT 70.20872865, TOP 73.72941327",5.16
same,PXC50,"BOTTOM -2.864211308, HILLSLOPE 1.095022811, MAX_EFFECT 93.83259912, TOP 100.0",4.9
Cc1cnc(Nc2ccc(F)c(F)c2)nc1NCCO,PXC50,"BOTTOM 3.101896626, HILLSLOPE 0.807877595, MAX_EFFECT 79.29515419, TOP 94.15227944",5.03
same,PXC50,"BOTTOM 5.769615282, HILLSLOPE 1.014209397, MAX_EFFECT 83.3655706, TOP 87.41572948",5.22
same,PXC50,"BOTTOM -1.22519456, HILLSLOPE 0.709920628, MAX_EFFECT 85.74380165, TOP 105.2657083",5
COC(=O)CNc1nc(Nc2ccc(F)c(F)c2)nc2c1cnn2C,PXC50,"BOTTOM 3.451309233, HILLSLOPE 1.311155922, MAX_EFFECT 92.63657957, TOP 92.51088835",5.87
same,PXC50,"BOTTOM -7.309973035, HILLSLOPE 0.885022203, MAX_EFFECT 95.56840077, TOP 99.22229829",5.83
same,PXC50,"BOTTOM -8.727655422, HILLSLOPE 0.982384922, MAX_EFFECT 94.42060086, TOP 95.2064332",5.96
